A short description of assay [1]: antimalarial activity against Dd2 strain (AID 2302;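 active = growth inhibition above 50% at the single 2 µM test dose, taken to imply half-maximal potency below 2 µM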;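 note: 0% = DMSO untreated growth and 100% = chloroquine plus artemisinin killed control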). The note with it: P. falciparum Dd2 in RBCs, LDH growth readout, 72 h; at 2 µM; hits give high values.
The nature of assay [2]: human hepatoma cell viability loss – ATP luminescence, cytotoxicity control for P. falciparum antimalarial project, primary screen (AID 2303;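 active = inhibition above 50%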;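 note: 0% = DMSO wells and 100% = digitonin-killed cells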). Particulars: HepG2 viability, 24-48 h, at 10 µM, hits give high values.
In assay [3] the target is L-lactate dehydrogenase (Plasmodium falciparum (isolate CDC / Honduras)) (UniProt Q27743). Kind of assay: PfLDH activity inhibition – cell lysate, 3D7 strain, counter-screen for P. falciparum growth inhibition project (AID 2304).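 Note: 0% = vehicle and 100% = reference inhibitor.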 The note with it: P. falciparum 3D7 crude extract, LDH APAD/NBT absorbance; at 2 µM; hits give high values. On the technique in general: A counterscreen serves to expose hits that act by an unwanted route or on another target.

Assay [4] can be described thus: inhibition of 3D7 malaria parasite growth – strain 3D7 (AID 2306).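 Note: 0% = DMSO wells and 100% = chloroquine plus artemisinin control wells.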 Particulars: P. falciparum 3D7 erythrocytic growth, LDH absorbance, 72 h; at 2 µM; hits give high values.
For assay [5], the target named is Calcium-dependent protein kinase 1 (Plasmodium falciparum (isolate 3D7)) (UniProt P62344). Kind of assay: PfCDPK1 kinase inhibitors, biochemical, TCAMS library (AID 1159585; cut-off not given, nearly all actives have IC50 up to about 0.98 µM;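 note: inhibitors leave more ATP so luminescence rises with inhibition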). The note with it: recombinant PfCDPK1, Kinase-Glo ATP depletion luminescence.
Assay [6] deals with Plasmodium falciparum protein kinase 6 (PK6, PF3D7_1337100) (UniProt Q8IDW1). Kind of assay: PfPK6 kinase inhibitors, biochemical, TCAMS library (AID 1159586). Particulars: recombinant PfPK6, Kinase-Glo ATP depletion luminescence.
In assay [7] the target is Protein kinase 7 (PK7), Plasmodium falciparum 3D7 (PF3D7_0213400) (UniProt Q7YTF7). Kind of assay: inhibition of Plasmodium PK7 catalytic activity – biochemical, TCAMS antimalarial set, Kinase-Glo luminescence (AID 1159587). Particulars: recombinant PfPK7, Kinase-Glo ATP depletion luminescence.
The target of assay [8] is Calcium-dependent protein kinase 4 (Plasmodium falciparum (isolate 3D7)) (UniProt Q8IBS5). Kind of assay: PfCDPK4 kinase inhibitors, biochemical, TCAMS library (AID 1159588; cut-off not given, nearly all actives have IC50 up to about 0.91 µM). Particulars: recombinant PfCDPK4, Kinase-Glo ATP depletion luminescence. (In general: Kinase-Glo measures the ATP left after a reaction by luminescence.)

Unmarked numbers belong to inactive results. For part of these data: Entries with a potency or affinity are not part of this list. Calls of active or inactive are those of the source. Unless noted, the rule behind the calls is not given here.

The record followed here is PubChem BioAssay.

Sequence of Calcium-dependent protein kinase 4 (Plasmodium falciparum (isolate 3D7)) (Q8IBS5 whole entry, looked up): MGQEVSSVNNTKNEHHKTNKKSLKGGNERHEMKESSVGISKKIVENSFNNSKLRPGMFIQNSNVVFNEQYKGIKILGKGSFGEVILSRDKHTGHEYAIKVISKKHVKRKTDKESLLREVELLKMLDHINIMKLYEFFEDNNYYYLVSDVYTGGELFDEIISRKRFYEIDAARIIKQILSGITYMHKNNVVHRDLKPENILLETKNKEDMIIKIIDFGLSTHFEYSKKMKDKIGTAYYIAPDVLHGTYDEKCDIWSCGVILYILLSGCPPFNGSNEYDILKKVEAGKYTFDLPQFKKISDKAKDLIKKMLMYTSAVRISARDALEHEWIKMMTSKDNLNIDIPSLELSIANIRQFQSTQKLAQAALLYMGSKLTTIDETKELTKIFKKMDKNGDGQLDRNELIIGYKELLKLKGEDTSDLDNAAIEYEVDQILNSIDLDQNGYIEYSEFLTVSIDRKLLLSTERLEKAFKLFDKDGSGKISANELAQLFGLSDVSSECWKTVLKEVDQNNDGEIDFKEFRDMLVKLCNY
Sequence of Calcium-dependent protein kinase 1 (Plasmodium falciparum (isolate 3D7)) (P62344 whole entry, looked up): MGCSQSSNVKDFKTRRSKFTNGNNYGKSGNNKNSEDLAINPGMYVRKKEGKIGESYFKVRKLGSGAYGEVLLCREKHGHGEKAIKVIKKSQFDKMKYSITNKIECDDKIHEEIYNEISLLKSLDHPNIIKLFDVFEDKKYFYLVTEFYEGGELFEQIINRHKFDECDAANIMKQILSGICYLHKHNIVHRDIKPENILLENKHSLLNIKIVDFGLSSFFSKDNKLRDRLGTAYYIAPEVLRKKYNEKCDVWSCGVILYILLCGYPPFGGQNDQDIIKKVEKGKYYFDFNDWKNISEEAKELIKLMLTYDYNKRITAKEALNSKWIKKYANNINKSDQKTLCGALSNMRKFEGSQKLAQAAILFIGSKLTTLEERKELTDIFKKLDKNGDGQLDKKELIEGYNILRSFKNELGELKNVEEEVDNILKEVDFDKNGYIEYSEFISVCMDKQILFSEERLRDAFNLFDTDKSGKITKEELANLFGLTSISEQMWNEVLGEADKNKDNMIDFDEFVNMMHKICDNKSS
Sequence of Plasmodium falciparum protein kinase 6 (PK6, PF3D7_1337100) (Q8IDW1 1-305): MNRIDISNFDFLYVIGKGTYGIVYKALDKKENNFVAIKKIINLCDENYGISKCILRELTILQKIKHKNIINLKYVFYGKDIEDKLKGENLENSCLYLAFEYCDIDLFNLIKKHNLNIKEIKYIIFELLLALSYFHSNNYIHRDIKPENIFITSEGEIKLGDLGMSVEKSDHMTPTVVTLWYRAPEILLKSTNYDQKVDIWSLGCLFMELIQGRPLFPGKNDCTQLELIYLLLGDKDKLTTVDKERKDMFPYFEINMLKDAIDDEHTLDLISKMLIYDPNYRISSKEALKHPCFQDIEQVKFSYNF
Sequence of Protein kinase 7 (PK7), Plasmodium falciparum 3D7 (PF3D7_0213400) (Q7YTF7 1-343): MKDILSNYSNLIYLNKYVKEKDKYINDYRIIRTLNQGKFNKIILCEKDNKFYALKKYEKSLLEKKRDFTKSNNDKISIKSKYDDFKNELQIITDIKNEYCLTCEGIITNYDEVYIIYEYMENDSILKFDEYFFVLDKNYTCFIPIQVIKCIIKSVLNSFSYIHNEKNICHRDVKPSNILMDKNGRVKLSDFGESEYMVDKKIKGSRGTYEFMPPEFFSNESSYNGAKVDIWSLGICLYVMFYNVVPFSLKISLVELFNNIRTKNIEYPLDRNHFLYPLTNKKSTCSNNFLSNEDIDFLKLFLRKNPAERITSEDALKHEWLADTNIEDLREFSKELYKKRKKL
Sequence of L-lactate dehydrogenase (Plasmodium falciparum (isolate CDC / Honduras)) (Q27743 whole entry, looked up): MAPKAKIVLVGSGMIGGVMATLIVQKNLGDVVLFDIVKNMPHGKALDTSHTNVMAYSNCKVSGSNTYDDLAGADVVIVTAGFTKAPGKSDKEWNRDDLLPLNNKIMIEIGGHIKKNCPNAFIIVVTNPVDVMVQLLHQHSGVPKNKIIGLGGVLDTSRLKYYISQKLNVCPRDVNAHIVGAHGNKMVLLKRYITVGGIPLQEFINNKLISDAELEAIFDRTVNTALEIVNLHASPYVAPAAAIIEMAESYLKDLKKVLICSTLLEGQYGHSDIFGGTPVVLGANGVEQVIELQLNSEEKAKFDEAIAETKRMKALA

Take `COc1ccccc1CN1CCC(NC(=O)c2ccc(-c3cccc(C(F)(F)F)c3)s2)CC1`: the growth inhibition is 12% in assay [1] and 85% (active) in assay [4]. The inhibition in assay [2] is 83% (active); in assay [3], -2%. In addition, the outcome in assay [5], in assay [6], in assay [7] and in assay [8] was inactive.
For `CCc1cc(Br)c(CNCCCNc2cc(=O)c3ccccc3[nH]2)s1`, the growth inhibition is 45% in assay [1] and 90% (active) in assay [4]. Moreover, the inhibition in assay [2] is 6%; in assay [3] it was -10%. Also, the result in assay [5], in assay [6], in assay [7] and in assay [8] was inactive.
For the compound `Cc1c2ccc(N(C)c3ccnc(Nc4ccc5c(c4)nc(NC(C)C)n5C)n3)cc2nn1C`, the growth inhibition in assay [1] and in assay [4] was 100% (active) each time. The inhibition is 2% in assay [2] and -4% in assay [3]. The result in assay [5], in assay [6], in assay [7] and in assay [8] was inactive.

A word on the inhibition: it is the drop in the measured response relative to a control, in per cent.
